The campaign covered roughly 310,000 compounds. About 14,000 (4.5%) showed an effect of 50% or more. The effect is printed as a negative number. Shown is part of a subset that was picked to be rich in strong results.
target: human ether-à-go-go-related gene (hERG) potassium channel (human, UniProt Q12809); test: primary screen, population patch clamp on CHO cells stably expressing hERG; higher = less effect of the substance
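Also: peak tail current of the secondary pulse compared with the same well before compound.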

Chain of human ether-à-go-go-related gene (hERG) potassium channel (Q12809 whole entry, looked up): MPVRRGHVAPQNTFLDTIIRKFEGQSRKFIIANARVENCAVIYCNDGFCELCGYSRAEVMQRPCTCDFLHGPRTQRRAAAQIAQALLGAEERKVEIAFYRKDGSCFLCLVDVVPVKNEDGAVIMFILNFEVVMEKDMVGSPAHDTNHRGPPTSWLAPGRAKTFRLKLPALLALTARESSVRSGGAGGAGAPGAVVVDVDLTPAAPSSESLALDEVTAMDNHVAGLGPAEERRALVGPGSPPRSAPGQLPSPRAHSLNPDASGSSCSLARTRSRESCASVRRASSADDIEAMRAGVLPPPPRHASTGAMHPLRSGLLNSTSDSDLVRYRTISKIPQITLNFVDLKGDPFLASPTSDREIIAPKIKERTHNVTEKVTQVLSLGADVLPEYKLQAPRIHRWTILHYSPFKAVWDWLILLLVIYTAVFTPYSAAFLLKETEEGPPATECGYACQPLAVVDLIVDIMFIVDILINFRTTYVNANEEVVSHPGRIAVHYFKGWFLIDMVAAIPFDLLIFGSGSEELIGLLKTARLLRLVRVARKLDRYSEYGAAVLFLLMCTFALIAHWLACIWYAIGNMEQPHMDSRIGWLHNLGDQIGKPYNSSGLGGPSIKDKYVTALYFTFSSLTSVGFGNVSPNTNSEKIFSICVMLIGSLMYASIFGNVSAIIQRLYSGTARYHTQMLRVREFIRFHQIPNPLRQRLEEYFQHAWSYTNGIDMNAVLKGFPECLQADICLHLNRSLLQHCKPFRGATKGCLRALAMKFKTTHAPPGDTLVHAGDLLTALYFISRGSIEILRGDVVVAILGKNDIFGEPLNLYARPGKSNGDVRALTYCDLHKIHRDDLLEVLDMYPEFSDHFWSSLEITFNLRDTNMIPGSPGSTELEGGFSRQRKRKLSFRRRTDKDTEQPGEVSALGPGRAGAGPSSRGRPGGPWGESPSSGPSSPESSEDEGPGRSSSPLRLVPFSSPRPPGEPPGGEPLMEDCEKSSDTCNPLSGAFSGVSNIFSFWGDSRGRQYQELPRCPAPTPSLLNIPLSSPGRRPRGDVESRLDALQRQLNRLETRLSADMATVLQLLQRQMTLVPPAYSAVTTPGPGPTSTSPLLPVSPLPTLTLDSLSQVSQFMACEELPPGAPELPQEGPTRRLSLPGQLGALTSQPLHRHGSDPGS

| Structure (SMILES) | hERG current change (%, negative = inhibition) at 10uM [%] |
| --- | --- |
| COc1ccc(S(=O)(=O)N2CCOCC2)cc1NC(=O)COc1ccccc1 | -40.5 |
| O=S(=O)(c1ccc(N2CCOCC2)c(Cl)c1)N1CCOCC1 | 15.5 |
| Cl.c1ccc2c(c1)CC(N1CCCCC1)c1ccccc1S2 (centres unmarked) | 9.15 |
| C[C@@H](C(=O)NCC1CC1)[C@H]1C[C@]1(C)[C@H](NC(=O)OCc1ccccc1)c1ccccc1 | -7.08 |
| COc1ccc(NC(=O)C23CC4CC(C2)CC(n2cnc(Br)n2)(C4)C3)c(OC)c1 | -23.4 |
| O=C(c1ccc2c(c1)OCO2)C1CCCN(C(=O)Nc2ccc(F)cc2F)C1 (centres unmarked) | -30 |
| COCCNc1oc(-c2cccs2)nc1S(=O)(=O)c1ccc(C)cc1 | -26.4 |
| O=S(=O)(Nc1nc2c(s1)CCCC2)c1ccc(F)cc1 | -21.1 |
| CCC1CCCCN1CCNC(=O)CNS(=O)(=O)c1ccc2nc(C)sc2c1 (centres unmarked) | 10.5 |
| COc1ccccc1NC(=S)N(Cc1cccnc1)Cc1ccco1 | -33.6 |
| C#CC[N+](C)(C)CCCCCCCCC.[Br-] | -54.9 |
| N/C(=N\OC(=O)c1ccccc1[N+](=O)[O-])c1cccnc1 | -2.9 |
| Cn1nc(C(F)(F)F)c(C#N)c1N1CCN(c2cccc(C(F)(F)F)c2)CC1 | 3.01 |
| O=C(NC1CCCCCC1)c1ccc(CN2CCOCC2)cc1 | 11.3 |
| O=C(NCCc1ccco1)C(=O)NCC1CCCN1S(=O)(=O)c1ccccc1 (centres unmarked) | -33.5 |
| CCOC(=O)CSc1nc2ccccc2c(=O)n1-c1ccc(C)cn1 | 0.327 |
| O=C(c1ccc(Br)o1)N1CCN(c2ccc3nnc(-c4ccccc4)n3n2)CC1 | -79.1 |
| CCOc1ccc(OCC)c(NC(=O)C2CCCN2S(=O)(=O)c2cccc3cccnc23)c1 (centres unmarked) | -4.43 |
| Cc1ccc(-n2nc3c(=O)n(C(C)C(=O)NCc4ccc(Cl)cc4)nc(C)c3c2C)cc1 (centres unmarked) | -63.5 |
| CN(Cc1ccccc1)S(=O)(=O)c1ccc(NS(=O)(=O)Cc2ccccc2)cc1 | 0.139 |
| COc1cc(CN2CCCC(N3CCN(c4ccccc4C)CC3)C2)ccc1O (centres unmarked) | -27 |
| COc1ccc(OC)c(/C=C/C(=O)N(C)CC(=O)Nc2ccc(C)cc2)c1 | -18.3 |
| COc1ccc(N=C2SC(C(=O)N3CCN(c4ccccc4)CC3)CC(=O)N2C)cc1 (centres unmarked) | -13 |
| COc1ccc(CC(=O)N2CCN(c3ccc(F)cc3)CC2)cc1 | 1.52 |
| Cc1nc2cc(C)c(C)cc2s1 | 15.7 |
| CC1(C)CC2CC(C)(CN2CC(O)c2ccccc2)C1.O=C(O)C(=O)O (centres unmarked) | -42.5 |
| Br.CCOC(=O)c1c(CSC(=N)N)n(C)c2cc(Br)c(OC(C)=O)cc12 | -68.7 |

| Structure (SMILES) | hERG current change (%, negative = inhibition) at 10uM [%] |
| --- | --- |
| CN1/C(=C/C(=O)c2nc(S(C)(=O)=O)ncc2Cl)C(C)(C)c2ccccc21 | -29.9 |
| COc1cc(NC(=O)c2ccccc2Cl)c(OC)cc1NC(=O)CN1CCOCC1 | -3.34 |
| Cc1cc2c(cc1S(=O)(=O)Nc1cccc(F)c1)n(C)c(=O)c(=O)n2C | -10.9 |
| Cc1ccc(-c2c[n+](CC(=O)OCc3ccccc3)c3n2CCC3)cc1.[Br-] | -56.3 |
| Cc1ccc(-n2c(SCC(=O)N(C)C3CCS(=O)(=O)C3)nc3ccccc3c2=O)cc1 (centres unmarked) | 11 |
| CCOC(=O)N1CCN(C(=O)/C(=C/c2cccc3ccccc23)NC(=O)c2ccc(OC)c(OC)c2)CC1 | -3.14 |
| COc1cc(N2CCOCC2)ccc1/C=C1\C(=O)NC(=O)N(Cc2ccc3c(c2)OCO3)C1=O | 16.5 |
| O=C(NCCCN1CCOCC1)c1cccc(S(=O)(=O)N2CCN(c3ccccc3)CC2)c1 | -71.8 |
| CCOC(=O)c1cnc2ccc(C(=O)OC)cc2c1NCCN1CCOCC1 | -30.2 |
| COc1ccc(CCNC(=O)CN2C(=O)COc3ccc(S(=O)(=O)N4CCOCC4)cc32)c(OC)c1 | -28.1 |
| O=C(NCc1ccco1)Nc1ccc2nsnc2c1 | 10.7 |
| CC(CNC(=O)CCC(=O)N1CCOc2ccc(Cl)cc21)c1ccccc1 (centres unmarked) | -40.6 |
| COc1ccc(Cn2nnc3c(=O)[nH]c(C4CCCN(C(=O)c5ccccc5)C4)nc32)cc1 (centres unmarked) | -22.5 |
| O=c1cc(CSc2ccc(Cl)cc2)nc(-c2ccccc2)[nH]1 | -59.7 |
| CCn1c(CNC(=O)COc2c(C)cccc2C)nnc1SCC(=O)Nc1nccs1 | -51.8 |
| CCC(C)(C)n1nnnc1C(c1cc2ccc(OC)cc2[nH]c1=O)N1CCc2ccccc2C1 (centres unmarked) | -27.9 |
| CCCCCCSc1nsc(N)n1 | -10.8 |
| Cc1cc(C)nc(SC2c3cccc4cccc(c34)C2NS(=O)(=O)c2ccccc2)n1 (centres unmarked) | -4.8 |
| CC1=Nc2cc(C(=O)N3CCCC3)ccc2Sc2c(C)ccc(C)c21 | -19.5 |
| Cc1c(CN2CCC(n3nccc3NC(=O)C3CC3)CC2)[nH]c2ccccc12 | -61 |
| Cc1nn(-c2ccccc2)cc1/C=N/O | 0.476 |
| CCn1c(CO)nc2c1c(=O)[nH]c(=O)n2Cc1ccccc1 | 17.7 |
| O=C(O)C1CC(=O)N(CCc2ccccc2)C1 (centres unmarked) | 6.79 |
| COCCN=c1scc(-c2ccccc2)n1/N=C/c1c[nH]c2ccccc12 | 18.7 |
| O=C(O)c1cc(NC(=O)c2cccc(F)c2)cc(NC(=O)c2cccc(F)c2)c1 | 15.4 |
| Cc1c(C)n(Cc2ccccc2)c2ccc(C(=O)NCCN3CCOCC3)cc12 | -3.43 |

— PMC4336329 (PLoS ONE, 2015)
